Results reported in the supplement of paper PMC11732987, “Enantioselective OTUD7B fragment discovery through chemoproteomics screening and high-throughput optimisation” (Communications Chemistry, 2025).

Legend:
Test in all cases: log2 ratio of Biotin-Ahx-Ub-VS probe labelling (fragment/DMSO); higher = less target engagement (more negative = stronger competition), active = hit call of the paper (q ≤ 0.05, log2 ratio ≤ -1)
Settings in all cases: compound concentration: 200 uM; treatment time: 3 h
[1] = target: T1, USP42 (UniProt Q9H9J4)
T1 sequence (whole entry): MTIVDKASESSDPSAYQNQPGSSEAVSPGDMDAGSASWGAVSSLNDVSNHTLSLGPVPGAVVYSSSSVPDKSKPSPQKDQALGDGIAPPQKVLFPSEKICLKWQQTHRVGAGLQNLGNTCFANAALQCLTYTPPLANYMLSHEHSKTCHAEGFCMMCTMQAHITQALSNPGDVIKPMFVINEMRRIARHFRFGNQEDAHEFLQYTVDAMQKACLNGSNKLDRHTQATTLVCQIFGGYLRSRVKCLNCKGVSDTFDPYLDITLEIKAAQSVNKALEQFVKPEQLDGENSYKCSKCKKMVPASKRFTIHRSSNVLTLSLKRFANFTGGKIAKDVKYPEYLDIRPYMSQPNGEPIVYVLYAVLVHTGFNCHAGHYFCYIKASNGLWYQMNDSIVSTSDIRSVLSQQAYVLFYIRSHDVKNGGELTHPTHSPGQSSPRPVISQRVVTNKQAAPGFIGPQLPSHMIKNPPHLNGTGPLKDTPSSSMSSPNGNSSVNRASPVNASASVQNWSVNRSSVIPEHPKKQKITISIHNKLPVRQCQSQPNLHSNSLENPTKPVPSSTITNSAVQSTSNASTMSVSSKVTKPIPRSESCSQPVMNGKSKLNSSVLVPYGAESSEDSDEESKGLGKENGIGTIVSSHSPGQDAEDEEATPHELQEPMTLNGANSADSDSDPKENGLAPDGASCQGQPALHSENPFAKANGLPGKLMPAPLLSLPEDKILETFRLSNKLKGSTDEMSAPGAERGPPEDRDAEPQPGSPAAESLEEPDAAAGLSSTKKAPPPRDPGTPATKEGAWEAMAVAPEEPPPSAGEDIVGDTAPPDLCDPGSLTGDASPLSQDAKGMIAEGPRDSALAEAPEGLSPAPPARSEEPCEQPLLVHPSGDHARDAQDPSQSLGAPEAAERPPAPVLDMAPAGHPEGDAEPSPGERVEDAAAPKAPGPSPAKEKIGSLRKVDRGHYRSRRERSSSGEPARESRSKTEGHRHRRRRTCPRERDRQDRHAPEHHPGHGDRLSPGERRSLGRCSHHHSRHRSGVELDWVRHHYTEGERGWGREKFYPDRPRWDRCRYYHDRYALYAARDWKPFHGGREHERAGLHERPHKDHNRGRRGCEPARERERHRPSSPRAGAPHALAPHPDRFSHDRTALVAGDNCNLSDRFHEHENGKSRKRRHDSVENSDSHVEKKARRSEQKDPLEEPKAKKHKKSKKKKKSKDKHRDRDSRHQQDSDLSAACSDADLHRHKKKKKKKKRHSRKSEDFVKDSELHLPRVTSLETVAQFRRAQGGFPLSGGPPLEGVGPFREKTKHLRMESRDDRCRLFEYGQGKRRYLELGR
How it was run: (§1)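 HEK293T lysate (495 µg per sample, in Tris/CHAPS/IGEPAL buffer with protease inhibitors) was treated in triplicate with fragment at 200 µM or with DMSO for 3 h. It was then treated with Biotin-Ahx-Ub-VS (0.5 µM final) for 1 h. Labelled DUBs were NeutrAvidin-enriched, digested with LysC and trypsin, and run by diaPASEF LC-MS/MS. Spectronaut label-free quantities were global-median-normalised. Values are average log2 ratios fragment/DMSO by unpaired t-test, using proteins with ≥2 unique peptides.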

[2] = target: USP46 (UniProt P62068)
Sequence of USP46 (P62068 whole entry): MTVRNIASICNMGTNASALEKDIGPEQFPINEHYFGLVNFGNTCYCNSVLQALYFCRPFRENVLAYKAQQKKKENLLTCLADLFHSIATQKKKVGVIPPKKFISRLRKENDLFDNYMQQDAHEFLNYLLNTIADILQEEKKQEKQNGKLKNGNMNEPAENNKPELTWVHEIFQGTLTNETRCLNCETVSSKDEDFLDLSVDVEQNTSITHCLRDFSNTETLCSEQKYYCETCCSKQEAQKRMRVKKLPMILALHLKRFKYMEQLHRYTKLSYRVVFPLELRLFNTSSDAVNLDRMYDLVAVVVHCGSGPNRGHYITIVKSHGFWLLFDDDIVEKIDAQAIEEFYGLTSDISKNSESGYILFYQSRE
How it was run: as §1

[3] = target: T2, USP47 (UniProt Q96K76)
T2 sequence (whole entry): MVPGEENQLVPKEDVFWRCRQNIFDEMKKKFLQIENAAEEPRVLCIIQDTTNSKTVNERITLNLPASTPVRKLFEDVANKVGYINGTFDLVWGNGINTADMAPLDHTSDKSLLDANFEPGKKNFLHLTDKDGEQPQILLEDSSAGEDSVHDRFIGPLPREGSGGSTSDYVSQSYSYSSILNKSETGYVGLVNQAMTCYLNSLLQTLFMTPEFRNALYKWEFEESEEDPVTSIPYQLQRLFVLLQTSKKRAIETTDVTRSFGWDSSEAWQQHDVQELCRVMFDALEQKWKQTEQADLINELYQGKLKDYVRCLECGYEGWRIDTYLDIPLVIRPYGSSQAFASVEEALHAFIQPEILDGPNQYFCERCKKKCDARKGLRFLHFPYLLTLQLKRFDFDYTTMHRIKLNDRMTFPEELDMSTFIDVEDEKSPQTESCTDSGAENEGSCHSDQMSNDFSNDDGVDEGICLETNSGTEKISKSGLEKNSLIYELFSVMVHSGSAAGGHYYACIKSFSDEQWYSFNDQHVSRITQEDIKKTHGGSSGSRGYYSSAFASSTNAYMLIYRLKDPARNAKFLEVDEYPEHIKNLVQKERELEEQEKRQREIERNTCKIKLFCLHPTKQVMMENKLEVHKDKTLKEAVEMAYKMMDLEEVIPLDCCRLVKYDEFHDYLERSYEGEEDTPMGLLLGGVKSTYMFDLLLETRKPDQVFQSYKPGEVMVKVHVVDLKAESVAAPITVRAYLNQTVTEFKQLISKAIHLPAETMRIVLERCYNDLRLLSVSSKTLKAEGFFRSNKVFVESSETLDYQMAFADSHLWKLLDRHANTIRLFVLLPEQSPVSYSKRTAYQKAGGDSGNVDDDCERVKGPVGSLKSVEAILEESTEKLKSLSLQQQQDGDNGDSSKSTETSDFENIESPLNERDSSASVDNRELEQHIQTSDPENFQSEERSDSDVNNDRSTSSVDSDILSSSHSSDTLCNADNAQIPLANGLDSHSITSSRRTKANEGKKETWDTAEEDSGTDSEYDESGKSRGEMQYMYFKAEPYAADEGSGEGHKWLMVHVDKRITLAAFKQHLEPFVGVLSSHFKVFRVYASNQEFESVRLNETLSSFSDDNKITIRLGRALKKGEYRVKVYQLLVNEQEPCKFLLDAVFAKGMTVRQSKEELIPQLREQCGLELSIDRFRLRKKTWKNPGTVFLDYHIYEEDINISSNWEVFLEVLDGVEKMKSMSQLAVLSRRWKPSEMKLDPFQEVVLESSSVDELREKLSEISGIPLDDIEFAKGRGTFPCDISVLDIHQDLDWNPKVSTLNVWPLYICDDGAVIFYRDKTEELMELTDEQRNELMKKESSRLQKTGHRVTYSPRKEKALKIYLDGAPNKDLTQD
How it was run: as §1

[4] = target: T3, USP48 (UniProt Q86UV5)
T3 sequence (whole entry): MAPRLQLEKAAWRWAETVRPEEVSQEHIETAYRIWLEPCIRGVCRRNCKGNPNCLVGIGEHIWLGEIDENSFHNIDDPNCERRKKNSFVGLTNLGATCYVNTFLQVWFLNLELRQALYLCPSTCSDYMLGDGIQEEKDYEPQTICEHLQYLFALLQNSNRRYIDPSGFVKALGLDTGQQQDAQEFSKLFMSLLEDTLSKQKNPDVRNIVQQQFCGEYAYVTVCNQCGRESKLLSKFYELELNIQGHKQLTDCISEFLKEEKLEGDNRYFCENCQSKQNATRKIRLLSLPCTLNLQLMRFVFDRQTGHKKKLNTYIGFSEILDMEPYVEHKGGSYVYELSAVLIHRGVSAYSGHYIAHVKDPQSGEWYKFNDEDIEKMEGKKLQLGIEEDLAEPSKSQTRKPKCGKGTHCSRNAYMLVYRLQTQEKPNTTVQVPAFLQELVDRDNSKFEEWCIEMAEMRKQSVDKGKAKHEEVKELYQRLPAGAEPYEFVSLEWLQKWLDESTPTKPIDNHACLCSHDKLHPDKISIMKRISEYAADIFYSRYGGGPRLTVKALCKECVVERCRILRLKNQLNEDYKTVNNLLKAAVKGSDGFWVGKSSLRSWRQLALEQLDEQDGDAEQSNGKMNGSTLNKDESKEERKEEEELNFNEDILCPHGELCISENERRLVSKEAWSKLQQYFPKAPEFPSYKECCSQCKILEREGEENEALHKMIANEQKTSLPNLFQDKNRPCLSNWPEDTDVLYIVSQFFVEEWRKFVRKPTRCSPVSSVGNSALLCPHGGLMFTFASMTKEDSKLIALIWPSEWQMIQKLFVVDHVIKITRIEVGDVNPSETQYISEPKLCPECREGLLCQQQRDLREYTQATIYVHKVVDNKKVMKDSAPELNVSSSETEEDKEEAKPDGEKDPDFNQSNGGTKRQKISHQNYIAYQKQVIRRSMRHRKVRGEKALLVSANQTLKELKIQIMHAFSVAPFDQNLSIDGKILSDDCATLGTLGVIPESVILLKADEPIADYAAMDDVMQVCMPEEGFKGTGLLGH
How it was run: as §1

[5] = target: T4, USP5 (UniProt P45974)
T4 sequence (whole entry): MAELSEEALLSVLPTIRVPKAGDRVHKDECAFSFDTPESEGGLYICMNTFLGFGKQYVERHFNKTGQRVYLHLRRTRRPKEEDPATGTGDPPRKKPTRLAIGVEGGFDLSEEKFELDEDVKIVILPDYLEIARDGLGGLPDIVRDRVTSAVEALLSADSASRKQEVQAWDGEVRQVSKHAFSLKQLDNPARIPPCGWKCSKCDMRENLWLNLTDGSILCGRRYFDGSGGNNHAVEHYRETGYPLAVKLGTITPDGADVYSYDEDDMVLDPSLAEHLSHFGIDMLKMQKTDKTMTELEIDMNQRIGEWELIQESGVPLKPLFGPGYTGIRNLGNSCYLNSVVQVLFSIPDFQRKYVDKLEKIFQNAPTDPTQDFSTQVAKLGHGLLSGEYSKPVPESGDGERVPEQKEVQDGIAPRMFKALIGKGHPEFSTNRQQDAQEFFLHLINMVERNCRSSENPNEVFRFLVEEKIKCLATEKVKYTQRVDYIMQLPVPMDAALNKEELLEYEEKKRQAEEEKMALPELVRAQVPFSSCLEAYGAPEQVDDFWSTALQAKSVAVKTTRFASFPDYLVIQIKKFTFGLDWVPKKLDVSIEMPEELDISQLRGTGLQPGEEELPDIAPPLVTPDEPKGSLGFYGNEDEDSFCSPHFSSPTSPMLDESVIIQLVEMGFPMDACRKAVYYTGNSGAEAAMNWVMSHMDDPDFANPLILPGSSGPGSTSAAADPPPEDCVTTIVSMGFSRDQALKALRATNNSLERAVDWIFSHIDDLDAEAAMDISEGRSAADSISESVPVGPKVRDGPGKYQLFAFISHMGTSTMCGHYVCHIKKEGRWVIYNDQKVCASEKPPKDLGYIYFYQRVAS
How it was run: as §1

[6] = target: USP54 (UniProt Q70EL1)
Sequence of USP54 (Q70EL1 whole entry): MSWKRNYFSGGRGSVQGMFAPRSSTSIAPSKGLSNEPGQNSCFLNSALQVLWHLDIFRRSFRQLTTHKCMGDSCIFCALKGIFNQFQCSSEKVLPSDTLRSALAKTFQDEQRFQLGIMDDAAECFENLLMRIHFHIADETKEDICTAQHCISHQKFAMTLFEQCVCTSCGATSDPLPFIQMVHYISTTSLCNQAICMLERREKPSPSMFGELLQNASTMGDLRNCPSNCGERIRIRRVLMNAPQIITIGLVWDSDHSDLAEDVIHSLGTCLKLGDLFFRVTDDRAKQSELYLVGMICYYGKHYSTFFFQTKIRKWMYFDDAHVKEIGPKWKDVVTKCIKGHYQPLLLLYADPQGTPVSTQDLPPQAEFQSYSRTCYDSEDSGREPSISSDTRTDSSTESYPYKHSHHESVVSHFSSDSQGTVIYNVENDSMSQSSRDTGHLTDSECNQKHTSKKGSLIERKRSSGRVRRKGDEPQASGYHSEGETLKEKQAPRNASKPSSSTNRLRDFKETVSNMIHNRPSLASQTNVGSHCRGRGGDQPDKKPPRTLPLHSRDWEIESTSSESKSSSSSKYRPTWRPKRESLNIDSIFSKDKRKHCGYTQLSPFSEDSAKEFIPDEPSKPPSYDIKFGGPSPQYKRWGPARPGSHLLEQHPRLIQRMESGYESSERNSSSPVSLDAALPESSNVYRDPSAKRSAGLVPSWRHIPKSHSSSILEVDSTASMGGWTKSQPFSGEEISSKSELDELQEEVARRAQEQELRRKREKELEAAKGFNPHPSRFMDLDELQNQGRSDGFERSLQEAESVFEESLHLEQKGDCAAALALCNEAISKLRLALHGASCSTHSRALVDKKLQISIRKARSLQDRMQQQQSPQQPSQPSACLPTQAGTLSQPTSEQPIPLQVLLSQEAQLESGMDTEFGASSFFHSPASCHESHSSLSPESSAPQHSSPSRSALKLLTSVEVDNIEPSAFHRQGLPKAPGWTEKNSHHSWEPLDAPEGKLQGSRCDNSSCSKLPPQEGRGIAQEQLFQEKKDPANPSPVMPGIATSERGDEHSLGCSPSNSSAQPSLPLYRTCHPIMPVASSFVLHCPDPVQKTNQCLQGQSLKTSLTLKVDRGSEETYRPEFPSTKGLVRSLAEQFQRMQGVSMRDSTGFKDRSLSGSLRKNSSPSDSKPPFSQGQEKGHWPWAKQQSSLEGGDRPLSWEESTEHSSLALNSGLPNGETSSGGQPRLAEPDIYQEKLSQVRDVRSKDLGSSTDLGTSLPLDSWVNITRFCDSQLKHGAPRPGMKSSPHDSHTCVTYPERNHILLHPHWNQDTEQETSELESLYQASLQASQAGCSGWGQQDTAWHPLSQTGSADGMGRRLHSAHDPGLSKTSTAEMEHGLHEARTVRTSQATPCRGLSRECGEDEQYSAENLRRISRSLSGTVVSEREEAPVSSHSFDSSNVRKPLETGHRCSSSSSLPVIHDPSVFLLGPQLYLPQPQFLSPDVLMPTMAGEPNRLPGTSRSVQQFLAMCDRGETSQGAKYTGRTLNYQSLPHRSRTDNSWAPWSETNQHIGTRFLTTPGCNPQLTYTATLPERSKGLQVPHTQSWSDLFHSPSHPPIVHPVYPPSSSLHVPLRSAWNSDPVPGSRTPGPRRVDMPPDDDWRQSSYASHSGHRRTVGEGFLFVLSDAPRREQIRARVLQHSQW
How it was run: as §1

[7] = target: USP7 (UniProt Q93009)
Sequence of USP7 (Q93009 whole entry, looked up): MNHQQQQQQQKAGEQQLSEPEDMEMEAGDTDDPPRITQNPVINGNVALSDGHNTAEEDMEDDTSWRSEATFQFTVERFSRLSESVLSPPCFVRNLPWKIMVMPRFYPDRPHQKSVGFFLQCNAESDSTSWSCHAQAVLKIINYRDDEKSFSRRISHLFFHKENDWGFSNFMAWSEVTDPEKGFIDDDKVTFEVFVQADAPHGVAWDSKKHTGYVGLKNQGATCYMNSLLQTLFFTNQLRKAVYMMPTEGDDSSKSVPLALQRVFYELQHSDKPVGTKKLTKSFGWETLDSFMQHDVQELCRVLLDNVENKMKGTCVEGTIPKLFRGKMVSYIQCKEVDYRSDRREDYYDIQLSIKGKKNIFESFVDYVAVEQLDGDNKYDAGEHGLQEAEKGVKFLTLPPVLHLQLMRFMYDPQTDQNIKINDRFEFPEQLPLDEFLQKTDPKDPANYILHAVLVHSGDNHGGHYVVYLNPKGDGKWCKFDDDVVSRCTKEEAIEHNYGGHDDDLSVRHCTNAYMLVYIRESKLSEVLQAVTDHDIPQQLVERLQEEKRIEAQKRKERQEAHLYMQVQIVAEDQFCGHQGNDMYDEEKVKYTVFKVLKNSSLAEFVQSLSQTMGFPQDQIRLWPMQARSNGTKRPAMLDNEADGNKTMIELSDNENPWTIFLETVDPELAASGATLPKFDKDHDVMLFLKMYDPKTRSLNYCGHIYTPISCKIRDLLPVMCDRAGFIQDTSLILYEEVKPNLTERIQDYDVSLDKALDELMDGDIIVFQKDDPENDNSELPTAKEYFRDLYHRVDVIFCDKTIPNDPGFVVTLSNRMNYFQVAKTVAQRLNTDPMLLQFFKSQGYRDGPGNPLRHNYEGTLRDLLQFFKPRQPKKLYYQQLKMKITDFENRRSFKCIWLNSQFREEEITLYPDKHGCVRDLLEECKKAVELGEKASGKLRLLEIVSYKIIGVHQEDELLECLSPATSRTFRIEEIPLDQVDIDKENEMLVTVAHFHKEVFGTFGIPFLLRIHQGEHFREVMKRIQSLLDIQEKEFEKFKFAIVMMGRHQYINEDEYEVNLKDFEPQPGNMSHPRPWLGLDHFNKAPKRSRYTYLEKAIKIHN
How it was run: as §1

[8] = target: T5, USP8 (UniProt P40818)
T5 sequence (whole entry): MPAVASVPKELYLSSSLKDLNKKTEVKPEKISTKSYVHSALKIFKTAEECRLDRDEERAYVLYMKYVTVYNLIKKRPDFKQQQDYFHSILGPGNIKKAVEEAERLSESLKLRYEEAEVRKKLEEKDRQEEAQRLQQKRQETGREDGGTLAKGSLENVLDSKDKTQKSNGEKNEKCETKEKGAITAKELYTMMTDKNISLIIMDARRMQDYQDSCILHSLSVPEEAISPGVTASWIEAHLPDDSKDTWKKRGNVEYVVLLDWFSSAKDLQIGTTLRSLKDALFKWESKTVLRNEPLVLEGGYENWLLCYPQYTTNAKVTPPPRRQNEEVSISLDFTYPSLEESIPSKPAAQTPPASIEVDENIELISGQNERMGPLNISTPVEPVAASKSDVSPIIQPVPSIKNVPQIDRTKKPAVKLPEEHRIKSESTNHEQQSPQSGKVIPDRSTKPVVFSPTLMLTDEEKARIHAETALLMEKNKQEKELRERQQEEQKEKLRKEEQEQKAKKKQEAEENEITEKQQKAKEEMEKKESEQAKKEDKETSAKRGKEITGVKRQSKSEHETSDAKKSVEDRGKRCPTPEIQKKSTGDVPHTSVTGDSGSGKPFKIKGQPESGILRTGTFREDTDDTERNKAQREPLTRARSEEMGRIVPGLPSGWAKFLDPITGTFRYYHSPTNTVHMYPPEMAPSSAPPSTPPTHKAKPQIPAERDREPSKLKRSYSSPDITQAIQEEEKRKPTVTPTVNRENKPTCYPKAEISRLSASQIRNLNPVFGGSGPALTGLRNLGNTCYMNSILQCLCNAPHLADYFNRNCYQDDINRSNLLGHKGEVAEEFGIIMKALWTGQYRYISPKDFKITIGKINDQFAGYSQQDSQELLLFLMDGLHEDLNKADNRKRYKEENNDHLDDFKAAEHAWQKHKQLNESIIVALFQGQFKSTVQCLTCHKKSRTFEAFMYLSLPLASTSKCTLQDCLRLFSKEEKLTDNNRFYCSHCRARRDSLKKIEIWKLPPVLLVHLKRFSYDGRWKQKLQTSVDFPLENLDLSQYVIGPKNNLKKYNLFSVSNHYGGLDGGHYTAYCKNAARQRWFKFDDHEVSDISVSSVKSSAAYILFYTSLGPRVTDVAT
How it was run: as §1

Measured: log2 ratio of Biotin-Ahx-Ub-VS probe labelling

O=C(CCl)N1CCOC2(CCC2)C1
inactive: [1] 0.183 | [2] 0.171 | [3] -0.386 | [4] -0.474 | [5] 0.109 | [6] -0.395 | [7] 0.0903 | [8] -0.347
